Screen size: about 4,400 compounds; about 390 (8.9%) showed an effect of 50% or more. The entries come from a sample that favours strong results as a whole.

One may read the % inhibition as the relative decrease from the control value, in per cent.

The experiment relates to Trypanosoma brucei. Kind of experiment: DNDI: Inhibition of Human African Trypanosomiasis, SBRI 427, in vitro at 2 ug.mL-1. Type of experiment: functional.
On to `CCc1nccn1Cc1coc(-c2ccc(Cl)cc2Cl)n1`, for which the “% inhibition” value was 22%.

With `CCOc1ccc(-c2nc(CNC(CC)COC)co2)cc1` (stereo not given), the “% inhibition” value was determined as 21%.

Turning to `COc1ccc(Oc2ncccc2/C(=N/O)NC(C)C)cc1`, the “% inhibition” value came to 4%.

For the compound `CCOc1ccccc1-c1nc(CN(c2ccccc2)C2CCCCC2)co1`, the “% inhibition” value is -3%.

`C=CCc1ccc(Oc2nc(C)ccc2/C(=N/O)N2CCN(CC=C)CC2)c(OC)c1`: the “% inhibition” value turned out to be 68%.

Consider `CC1CCCC(NCc2coc(-c3ccc(O)cc3)n2)C1C` (stereo not given), for which the “% inhibition” value stood at -13%.

For the compound `O/N=C(\NCc1cc(F)cc(F)c1)c1cccnc1Oc1ccc(Cl)cc1`, the “% inhibition” value stood at 59%.

As to `COC(=O)C1CCN(Cc2coc(-c3cccc(F)c3)n2)CC1`, the “% inhibition” value stood at 6%.

As for `Cc1cc(Oc2ccc(/C(=N/O)N(C)Cc3cccnc3)cn2)cc(C(C)C)c1`, the “% inhibition” value is listed as 12%.

Regarding `COc1cc(C)ccc1Oc1ncccc1/C(=N/O)N(C)C1CCN(C)CC1`, the “% inhibition” value is -9%.

Consider `Cc1ccc(-c2nc(CNCc3ccc(C)o3)co2)cc1`, for which the “% inhibition” value stood at -7%.

Turning to `CCOc1ccccc1-c1nc(CNCc2cc(OC)c(OC)c(OC)c2)co1`, the “% inhibition” value was found to be 8%.

In the case of `N/C(=N\O)c1ccc(Oc2cc(Cl)ccc2Cl)nc1`, the “% inhibition” value was 10%.

With `O/N=C(\Nc1ccccc1)c1cccnc1OCc1ccccc1`, the “% inhibition” value came out at 77%.

As to `CCOc1ccccc1-c1nc(CNC2C[C@@H]3C[C@H]([C@H]2C)C3(C)C)co1` (stereo not given in full), the “% inhibition” value was 101%.

`Cc1nccn1/C(=N\O)c1ccnc(Oc2cccc3cnccc23)c1`: the “% inhibition” value came out at 14%.

For `Cc1cc(C)cc(Oc2ccc(/C(=N/O)n3cnc(C)c3)cn2)c1`, the “% inhibition” value was found to be 1%.

As to `COCCN/C(=N\O)c1ccnc(Oc2cc(Cl)ccc2Cl)c1`, the “% inhibition” value stood at 27%.

In the case of `O/N=C(\NCc1ccncc1)c1cccnc1OCc1ccccc1F`, the “% inhibition” value is reported as -12%.

For `COc1cccc(-c2nc(CN3CCCCC3)co2)c1`, the “% inhibition” value came to 12%.

As to `Brc1ccc(-c2nc(CNCCN3CCOCC3)co2)cc1`, the “% inhibition” value is given as -53%.

As to `Cn1nc(C(C)(C)C)cc1NCc1coc(-c2ccccc2Br)n1`, the “% inhibition” value stood at -43%.

Turning to `COc1ccc(Oc2ncccc2/C(=N/O)NCc2ccc(C)o2)cc1`, the “% inhibition” value was determined as 5%.

Consider `Cc1ccc(/C(=N/O)NC2CCc3ccccc32)c(Oc2cc(Cl)ccc2Cl)n1` (stereo not given), for which the “% inhibition” value was -38%.

Turning to `COc1ccc(Oc2ncccc2/C(=N/O)N2CCCCC2)cc1`, the “% inhibition” value is on record as 7%.

Regarding `Brc1ccccc1-c1nc(CNCCN2CCCCC2)co1`, the “% inhibition” value was -1%.

On to `CC(C)(C)CN/C(=N\O)c1ccnc(Oc2cc(Cl)ccc2Cl)c1`, for which the “% inhibition” value is listed as 56%.

For `C=CCc1ccc(Oc2ncccc2/C(N)=N/O)c(OC)c1`, the “% inhibition” value is 18%.

For the compound `CCC(C)(C)N/C(=N\O)c1ccc(Oc2ccc(F)cc2)nc1`, the “% inhibition” value worked out at 27%.

As to `Cc1cccc(-c2nc(CNC(C)c3cccc4ccccc34)co2)c1` (stereo not given), the “% inhibition” value is recorded as 14%.

`CC(C)(C)COc1ncccc1/C(=N/O)NCc1ccccn1`: the “% inhibition” value came to 12%.

`Cc1ccc(/C(=N/O)N2CCC(N(C)C)C2)c(OCc2cccc(F)c2)n1` (stereo not given): the “% inhibition” value worked out at -7%.

As to `Cc1ccccc1-c1nc(CNCCC2=CCCCC2)co1`, the “% inhibition” value is recorded as 10%.

Take `COCCN(/C(=N\O)c1ccc(Oc2ccc3oc4ccccc4c3c2)nc1)C(C)C`: the “% inhibition” value was 7%.

`C[C@H]1C(NCc2coc(-c3ccccc3Br)n2)C[C@@H]2C[C@H]1C2(C)C` (stereo not given in full): the “% inhibition” value is on record as 98%.

Take `c1csc(-c2nc(CNC34C[C@H]5C[C@@H](C3)C[C@@H](C4)C5)co2)c1`: the “% inhibition” value came to 25%.

Consider `Brc1ccc(-c2nc(CNC34C[C@H]5C[C@@H](C3)C[C@@H](C4)C5)co2)cc1`, for which the “% inhibition” value amounted to 62%.

Turning to `CCOc1ccc(-c2nc(CNCc3ccccc3C(F)(F)F)co2)cc1`, the “% inhibition” value amounted to 1%.

With `CSc1ccc(Oc2nc(C)ccc2/C(=N/O)N2CCSCC2)cc1C`, the “% inhibition” value is recorded as 12%.

Take `O/N=C(\NC1CCCCC1)c1ccnc(Oc2ccc(Cl)cc2)c1`: the “% inhibition” value is 99%.

In the case of `CCOc1ccccc1CN/C(=N\O)c1ccnc(Oc2ccc(Cl)cc2)c1`, the “% inhibition” value is 7%.

Regarding `COc1ccc(Oc2ncccc2/C(=N/O)Nc2ccccc2)cc1`, the “% inhibition” value amounted to -9%.

In the case of `O/N=C(\NCCN1CCOCC1)c1cccnc1Oc1ccc2ccccc2c1`, the “% inhibition” value is listed as -10%.

For `CCOc1ccccc1-c1nc(CN(CCC#N)CC2CCCO2)co1` (stereo not given), the “% inhibition” value is on record as -20%.

On to `CC(C)(C)COc1ncccc1/C(=N/O)n1ccnc1`, for which the “% inhibition” value came out at 30%.

For `C=CCN1CCN(/C(=N\O)c2ccc(C)nc2OCc2ccccc2F)CC1`, the “% inhibition” value is 3%.

With `Cc1cccc(Oc2ncccc2/C(=N/O)N2CCOCC2)c1C`, the “% inhibition” value came to 10%.

As for `COc1ccc(CN/C(=N\O)c2ccc(C)nc2Oc2cc(Cl)ccc2Cl)cc1`, the “% inhibition” value worked out at 14%.

As for `COCCN/C(=N\O)c1ccnc(Oc2ccc(C)cc2C)c1`, the “% inhibition” value worked out at 6%.

`CCN(CC)CCCNCc1coc(-c2ccc(F)cc2)n1`: the “% inhibition” value was -8%.

As for `COc1cccc(Oc2ccc(/C(=N/O)NCC(C)C)cn2)c1`, the “% inhibition” value was 19%.

Regarding `O/N=C(\NC1CCCCC1)c1cccnc1Oc1c(F)cccc1F`, the “% inhibition” value was 99%.

Regarding `Clc1ccc(-c2nc(CNC3CCc4ccccc43)co2)c(Cl)c1` (stereo not given), the “% inhibition” value amounted to -4%.

Consider `CCOc1ccccc1-c1nc(CNC(C)C2CCCCC2)co1` (stereo not given), for which the “% inhibition” value worked out at 98%.

For `Cc1ccc(Oc2ncccc2/C(=N/O)NCc2c(F)cccc2F)cc1`, the “% inhibition” value is reported as 98%.

Consider `CCOc1ccc(Oc2cc(/C(=N/O)N3CCC4CCCCC4C3)ccn2)cc1` (stereo not given), for which the “% inhibition” value is 16%.

With `O/N=C(\NC1CCCC1)c1ccnc(Oc2cccc(F)c2)c1`, the “% inhibition” value is on record as 82%.

In the case of `Cc1ccc(/C(=N/O)NCC2CCCO2)c(Oc2ccc(F)c(F)c2)n1` (stereo not given), the “% inhibition” value was 8%.

Turning to `CN(Cc1ccco1)/C(=N\O)c1cccnc1Oc1ccc2c(c1)CCCC2`, the “% inhibition” value stood at -1%.

In the case of `Cc1ccc(Oc2nc(C)ccc2/C(=N/O)N(C)c2ccccc2)c(C)c1`, the “% inhibition” value worked out at 41%.

On to `O/N=C(\NC1CCCCC1)c1ccnc(Oc2ccc(F)c(F)c2)c1`, for which the “% inhibition” value stood at 99%.

As for `CN(Cc1coc(-c2ccc(Cl)cc2Cl)n1)Cc1ccco1`, the “% inhibition” value turned out to be 11%.

Regarding `CCOC(=O)CC(C)NCc1coc(-c2ccc(Cl)cc2Cl)n1` (stereo not given), the “% inhibition” value stood at -1%.

Turning to `COCCN/C(=N\O)c1ccc(C)nc1Oc1ccc(SC)c(C)c1`, the “% inhibition” value was found to be 98%.

Take `CC(C)c1ccccc1Oc1ncccc1/C(N)=N/O`: the “% inhibition” value is reported as 7%.

In the case of `COc1ccc(CNCc2coc(-c3ccc(F)cc3)n2)cc1OC`, the “% inhibition” value was determined as -5%.

Turning to `O/N=C(/c1cccnc1Oc1ccccc1F)N1CCCCC1`, the “% inhibition” value was 23%.

Regarding `CC(C)COc1ncccc1/C(=N/O)NC1CCCC1`, the “% inhibition” value was found to be 97%.

In the case of `CN(CCc1ccccn1)Cc1coc(-c2ccc(Cl)cc2Cl)n1`, the “% inhibition” value came out at -26%.

For the compound `Cc1nccn1/C(=N\O)c1cccnc1OCC(C)C`, the “% inhibition” value amounted to -13%.

As to `Cc1cccc(-c2nc(CN(C)CC#N)co2)c1`, the “% inhibition” value is on record as 4%.

Take `Cc1cc(C)cc(Oc2nc(C)ccc2/C(=N/O)NC2CC(C)CC(C)(C)C2)c1` (stereo not given): the “% inhibition” value is reported as -4%.

With `COc1cccc(-c2nc(CN(CCN(C)C)Cc3ccccc3)co2)c1`, the “% inhibition” value was 23%.

In the case of `C=CCc1ccc(Oc2nc(C)ccc2/C(=N/O)N2CCC(C(=O)OC)CC2)c(OC)c1`, the “% inhibition” value is recorded as 27%.

For the compound `O=Cc1nccn1Cc1coc(-c2ccc(Br)cc2)n1`, the “% inhibition” value is listed as 11%.

Turning to `Cc1cc(C)cc(Oc2ccc(/C(=N/O)NC3CCC(C)CC3)cn2)c1` (stereo not given), the “% inhibition” value was determined as 82%.

As to `Cc1ccc(/C(=N/O)NCC2CC2)c(Oc2cc(Cl)ccc2Cl)n1`, the “% inhibition” value was -4%.

For `O/N=C(\NC1CCCCC1)c1cccnc1OCC(F)(F)F`, the “% inhibition” value worked out at 71%.

On to `O/N=C(\Nc1ccccc1)c1ccc(Oc2cccc3c2CCCC3)nc1`, for which the “% inhibition” value came to 22%.

Consider `CCOc1ccccc1-c1nc(CN(CC)CCN(CC)CC)co1`, for which the “% inhibition” value came to -5%.

Turning to `COc1cc(C)ccc1Oc1nc(C)ccc1/C(=N/O)NCCSC`, the “% inhibition” value came out at -7%.

As to `C[C@@H]1C(NCc2coc(-c3ccc(O)cc3)n2)C[C@H]2C[C@@H]1C2(C)C` (stereo not given in full), the “% inhibition” value worked out at 26%.

On to `COCCN/C(=N\O)c1cccnc1Oc1ccc(C)c2c1CCC2`, for which the “% inhibition” value is 80%.

Consider `O/N=C(\NCc1ccncc1)c1ccnc(Oc2ccc(F)c(F)c2)c1`, for which the “% inhibition” value is recorded as 8%.

With `CCCN/C(=N\O)c1cccnc1Oc1ccc(C)c2c1CCC2`, the “% inhibition” value is listed as 42%.

For `CC(C)COc1ncccc1/C(=N/O)N1CCN(c2ccc(F)cc2)CC1`, the “% inhibition” value was found to be 0%.

In the case of `Cc1ccc(-c2nc(CNC(C)C3CCCCC3)co2)cc1` (stereo not given), the “% inhibition” value is on record as 25%.

Regarding `Cc1ccc(/C(=N/O)NC2CCC2)c(Oc2ccc3ccccc3c2)n1`, the “% inhibition” value was found to be 7%.

Turning to `COc1cccc(Oc2ccc(/C(=N/O)N3CCSC3)cn2)c1`, the “% inhibition” value was found to be 6%.

For the compound `CCN(CC)CCN(CC)Cc1coc(-c2ccccc2C)n1`, the “% inhibition” value is on record as 5%.

Consider `N/C(=N\O)c1cccnc1Oc1ccc(F)c(Cl)c1`, for which the “% inhibition” value was 10%.

For `COCCN/C(=N\O)c1ccnc(Oc2ccc(OC)cc2)c1`, the “% inhibition” value amounted to 41%.

For the compound `CC(C)Oc1ccccc1Oc1ncccc1/C(=N/O)NCc1ccncc1`, the “% inhibition” value was 7%.

Turning to `CCN(Cc1ccccc1)Cc1coc(-c2ccccc2)n1`, the “% inhibition” value came out at 9%.

Take `COc1ccc(-c2nc(CNCc3c(OC)cccc3OC)co2)cc1`: the “% inhibition” value turned out to be 17%.

With `COC(=O)C1CCN(/C(=N\O)c2cccnc2Oc2ccccc2OC)CC1`, the “% inhibition” value is 15%.

With `Cc1ccc(/C(=N/O)NCC2CCCCC2)c(Oc2cc(Cl)ccc2Cl)n1`, the “% inhibition” value was 51%.

`Cc1cc(C)cc(CN/C(=N\O)c2cccnc2Oc2ccc(C)c3c2CCC3)c1`: the “% inhibition” value is listed as 69%.

In the case of `CC(C)COc1ncccc1/C(=N/O)N(C)Cc1ccco1`, the “% inhibition” value is reported as 11%.

On to `CN(/C(=N\O)c1ccnc(Oc2ccc(F)c(Cl)c2)c1)C1CCCCC1`, for which the “% inhibition” value stood at 94%.

Take `Fc1ccc(-c2nc(Cn3ncc4c3CCCC4)co2)cc1`: the “% inhibition” value came out at 1%.

In the case of `CCOc1ccccc1-c1nc(CN2CCN(c3ccc(C)cc3C)CC2)co1`, the “% inhibition” value is given as 7%.

On to `Clc1ccc(-c2nc(CNC3C[C@H]4CC[C@@H]3C4)co2)c(Cl)c1` (stereo not given in full), for which the “% inhibition” value stood at 52%.

With `Cc1ccc(/C(=N/O)N2CCN(c3ccccc3)CC2)c(Oc2ccc(F)cc2)n1`, the “% inhibition” value is 20%.

Regarding `Cc1ccc(/C(=N/O)NCC(C)(C)C)c(OCc2cccc(F)c2)n1`, the “% inhibition” value is 96%.
